Reference: PubChem BioAssay AID1345082 (National Center for Advancing Translational Sciences (NCATS), 2018)
“And” between values parts separate entries of the source, which are not always exact repeats. Equal entries are not always repeated. Out of some 94,000 compounds screened, about 4,000 (4.3%) were called active. Where a call stands in place of a potency, no number is given. Another 29% or so got no clear call; they are omitted. This is one part of a sample in which actives are shown more often than they occur. Calls come from the whole dose curve; as a rule, active = well fitted inhibition curve with a large enough effect; inconclusive = small, poorly fitted or top-dose-only effect; inactive = no such curve, though single readings can be large or run the other way.

Experiment: Cytotoxic Profiling in NIH 3T3 Cell Line of Diverse Libraries Using Quantitative High-Throughput Screening; note: nearly all actives have a fitted effect of over 55% in size
Conditions: NIH 3T3 viability, CellTiter-Glo ATP luminescence, 48-72 h; series mostly up to 96.7 µM
Method in brief: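 First NIH 3T3 cells are plated at 400 cells/well; next compound is pinned in; then plates incubate 48 or 72 hr at 37 °C; finally CellTiter-Glo is added and luminescence read after 10 min.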
Potency is the fitted concentration of half-maximal effect.

Q: With `COc1nccnc1NC1CCN(C(=O)NCc2ccccc2)CC1` as the compound, how does the Potency read?
A: inactive

Q: With `COc1ccc(CN2CCc3oc(C)c(C(=O)NCCN4CCCC4)c3C2)cc1` as the compound, how does the Potency read?
A: inactive

Q: For `COc1ccc(-c2ccc3ncc(Nc4cc(F)cc(N5CCOCC5)c4)n3n2)cn1`, which Potency is on record?
A: inactive

Q: With `COc1ccc(-c2[nH]ncc2CN2CCCC(C(=O)NCc3ccccc3)CCNC(=O)CC2)cc1` (centres undefined) as the compound, how does the Potency read?
A: inactive

Q: For `O=S(=O)(NCC1CNCCOC1)c1ccc(F)c(F)c1F` (centres undefined), which Potency is on record?
A: inactive

Q: Which Potency does the source give for `COc1ccccc1C(=O)N1CCC2(CC1)C(=O)Nc1ccccc12` here?
A: inactive

Q: Which Potency does the source give for `COc1ccc(-c2nc3ccncc3[nH]2)cc1` here?
A: 10 µM (active) and 17.8 µM (active)

Q: With `Cc1noc(C)c1[S+](=O)([O-])N1CCCC2(CC(Cc3ccccc3)=NO2)C1` (centres undefined) as the compound, how does the Potency read?
A: inactive

Q: Which Potency does the source give for `Cn1ccc(Nc2cc3c(cn2)CN(CCc2ccccc2)CCN3)n1` here?
A: 79.4 µM (active)

Q: For `NCc1ccc(-c2cncnc2)cc1`, which Potency is on record?
A: inactive

Q: With `O=C1CO[C@H]2CN(C3CCC3)C[C@H]2N1Cc1ccc(OC(F)(F)F)cc1` as the compound, how does the Potency read?
A: 89.1 µM (active)

Q: With `O=C(Cc1ccc(F)cc1)NC1CCN(c2cn[nH]c(=O)c2)CC1` as the compound, how does the Potency read?
A: inactive

Q: Which Potency does the source give for `COc1ccc(CNC(=O)c2noc(-c3ccc(F)cc3)n2)cc1` here?
A: inactive

Q: For `Cc1noc(-c2cccc(OC3CN(C(=O)CN4C(=O)CCC4=O)C3)c2)n1`, which Potency is on record?
A: inactive

Q: For `CCN1c2cc(C(=O)NCc3cccc(F)c3)ccc2C(=O)N2CCCCCC21` (centres undefined), which Potency is on record?
A: inactive

Q: For `CC(C)(C)c1coc([C@@H]2COCCN2Cc2ccc(F)cc2)n1`, which Potency is on record?
A: inactive

Q: With `COc1ccccc1C(=O)N1CCC2(CC1)C(=NC1CCCCC1)NC(=O)N2c1cccnc1` as the compound, how does the Potency read?
A: inactive

Q: With `COCCNc1ncnc2c1CN(C1CCCNCC1)C(=O)CN2C` (centres undefined) as the compound, how does the Potency read?
A: inactive

Q: For `CC1(c2ccccc2)N(Cc2ccccc2F)C(=O)OC12CCN(Cc1c[nH]c3ccccc13)CC2` (centres undefined), which Potency is on record?
A: 17.8 µM (active)

Q: Which Potency does the source give for `COc1cc(NC(=O)c2cc3c(N4CCSCC4)nc(C)cn3n2)cc(OC)c1` here?
A: inactive

Q: For `COc1ccc2c(c1)nc1n2[C@@H](CNC(=O)c2ccncc2)COC1`, which Potency is on record?
A: inactive

Q: Which Potency does the source give for `CC(C)CNC(=O)N1CCCC(c2nc(C(C)C)no2)CCNC(=O)CC1` (centres undefined) here?
A: inactive

Q: For `COc1ccc(-c2cc(-c3cccc4[nH]ncc34)cn3cncc23)cn1`, which Potency is on record?
A: 14.1 µM (active)

Q: Which Potency does the source give for `COCCC1(NC(=O)C2CCOCC2)CCN(C(=O)C2COc3ccccc3O2)CC1` (centres undefined) here?
A: inactive

Q: Which Potency does the source give for `COc1ccc(NC(=O)CC2CCOCC2)cc1` here?
A: inactive

Q: With `C=CCNC(=O)c1ccc2ccnn2c1` as the compound, how does the Potency read?
A: inactive

Q: With `CC1=C[C@@H](CNC(C)C)[C@H](C(C)C)C[C@H]1Cc1nnc(-c2ccc(N(C)C)cc2)o1` as the compound, how does the Potency read?
A: 31.6 µM (active)

Q: For `O=C(c1cc2ccccc2o1)N1CCC2(CNS(=O)(=O)c3cnccc3O2)C1` (centres undefined), which Potency is on record?
A: inactive

Q: Which Potency does the source give for `O=C(Cc1ccccc1)NC1CCCc2c1[nH]c1c(Cl)cccc21` (centres undefined) here?
A: 35.5 µM (active)

Q: Which Potency does the source give for `COc1ccc(C(=O)N2CCN(C(=O)Nc3cccc(OC)c3)C[C@@H]2C(=O)N[C@H]2CCCNC2=O)cc1` here?
A: inactive

Q: With `CC(=O)N1CCC2(CC1)CN(C(=O)Cc1cccc(Cl)c1)CCO2` as the compound, how does the Potency read?
A: inactive

Q: With `COCCc1noc(C2Cc3ccccc3N2C(=O)NCc2ccco2)n1` (centres undefined) as the compound, how does the Potency read?
A: inactive

Q: With `CCCN1CCN(C(=O)C2CCCN(c3cnn(Cc4ccccc4)c(=O)c3)C2)CC1` (centres undefined) as the compound, how does the Potency read?
A: inactive

Q: With `O=C(N[C@H]1CCOC[C@H]1C1CCOCC1)c1scc2c1OCCO2` as the compound, how does the Potency read?
A: inactive

Q: For `CCCCOC(=O)c1ccc(NC(=O)c2c(OC)cc(=O)n3c2CCCC3)cc1`, which Potency is on record?
A: inactive

Q: Which Potency does the source give for `Cc1nc(-c2cn(C3CCCN(C(=O)c4sccc4C)C3)nn2)no1` (centres undefined) here?
A: inactive

Q: With `Cc1nc2cnccn2c1C(=O)NC1CCCC1` as the compound, how does the Potency read?
A: inactive

Q: With `Cn1cnc(S(=O)(=O)N2CCC(c3noc(-c4ccccc4)n3)C2)c1` (centres undefined) as the compound, how does the Potency read?
A: inactive

Q: Which Potency does the source give for `COc1nccnc1NC1CCN(C(=O)CCc2ccccc2)CC1` here?
A: inactive

Q: For `CC(C)CCN1C(=O)CC[C@]2(C(=O)N3CCN(C)CC3)CCCC[C@@H]12`, which Potency is on record?
A: inactive

Q: For `Cc1nn(-c2ccc(C(C)C)cc2)c(C)c1[C@@H]1C=C[C@@H](NC(=S)NCC(C)C)C1`, which Potency is on record?
A: 22.4 µM (active)

Q: For `COCCn1c2c(c(=O)n1-c1ccccc1)CCN(Cc1cccc(C#N)c1)C2`, which Potency is on record?
A: 100 µM (active)

Q: With `O=C(c1ccccn1)N1CCn2c(nnc2C2CCCNC2)C1` (centres undefined) as the compound, how does the Potency read?
A: inactive

Q: Which Potency does the source give for `C=CCNC(=O)N[C@H]1C[C@@H](C(=O)N[C@H](Cc2c[nH]c3ccccc23)C(N)=O)N(C(=O)C=C(C)C)C1` here?
A: inactive

Q: For `COc1ncccc1Nc1ncc(-c2ccccc2)c2c1OCC2`, which Potency is on record?
A: inactive

Q: With `COc1ccc(-c2nc(CN3CCOC(CN)C3)c(C)o2)c2ccccc12` (centres undefined) as the compound, how does the Potency read?
A: 25.1 µM (active)

Q: For `CC(=O)N1CCC(N[C@H]2C[C@@H](Cc3cc(CN(C)c4ccccc4)on3)C2(C)C)CC1`, which Potency is on record?
A: 89.1 µM (active)

Q: Which Potency does the source give for `COCC(=O)N(C1CCOCC1)C1CCN(S(=O)(=O)c2ccccc2)CC1` here?
A: inactive

Q: With `CCc1ccc(C(=O)NC2CCN(c3cnn(CC)c(=O)c3)CC2)cc1` as the compound, how does the Potency read?
A: inactive
